Test results: PubChem BioAssay (NCI)
The panel holds about 79,000 compounds, 15% with a hit somewhere; the sample as a whole holds those more often. Active and inactive are the calls of the source. No stated cut-off is given here; in the data, active means growth inhibition above about 70%; inactive means the rest.

What was measured:
[1] = NCI Yeast Anticancer Drug Screen. Data for the rad52 strain (AID 147);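 further: 0% = growth of vehicle-treated control cultures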; settings: S. cerevisiae rad52 mutant growth inhibition, active compounds read high
In short: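 The repair-mutant yeast strain was incubated with compounds, then growth was read and inhibition derived relative to vehicle.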

[2] = NCI Yeast Anticancer Drug Screen. Data for the wt1 strain (AID 149);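 further: 0% = growth of vehicle-treated wt1 cultures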; settings: S. cerevisiae wt1 strain (SPY 50644) growth inhibition, active compounds read high
In short: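 Measured: growth of wt1 yeast under compound versus vehicle treatment, reported as inhibition.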

[3] = NCI Yeast Anticancer Drug Screen. Data for the mgt1 strain (AID 153); settings: S. cerevisiae mgt1 mutant growth inhibition, active compounds read high
In short: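 Vehicle-normalized growth inhibition is determined in mgt1 yeast, a strain selected for a defined alteration in DNA repair or cell cycle control.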

[4] = NCI Yeast Anticancer Drug Screen. Data for the rad50 strain (AID 155);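 further: 0% = growth of vehicle-only cultures of the same strain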; settings: S. cerevisiae rad50 strain growth inhibition, active compounds read high
In short: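 Growth of the mutant yeast was measured after compound exposure and referenced to vehicle-treated cultures.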

[5] = NCI Yeast Anticancer Drug Screen. Data for the mec2-1 strain (AID 157); settings: S. cerevisiae mec2-1 strain, active compounds read high
In short: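 Mutant yeast (mec2-1) grown with compound; growth inhibition relative to vehicle control reported.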

[6] = NCI Yeast Anticancer Drug Screen. Data for the rad14 strain (AID 159);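 further: 0% = growth of vehicle-treated control cultures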; settings: S. cerevisiae rad14 strain growth inhibition, active compounds read high
In short: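 Here, inhibition of yeast growth was measured after compound exposure, using a strain with a genetic defect in DNA damage repair and vehicle-treated cultures as the reference.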

[7] = NCI Yeast Anticancer Drug Screen. Data for the sgs1 mgt1 strain (AID 161);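 further: 0% = growth of cultures given vehicle only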; settings: S. cerevisiae sgs1 mgt1 strain, active compounds read high
In short: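 Growth of a repair-deficient yeast mutant was monitored after compound treatment and expressed as inhibition relative to vehicle-treated cultures.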

[8] = NCI Yeast Anticancer Drug Screen. Data for the CLN2oe strain (AID 163);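 further: 0% = growth of vehicle-only control cultures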; settings: S. cerevisiae CLN2oe strain, active compounds read high
In short: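 Compounds are applied to yeast harbouring a defined cell-cycle control change; reduced growth compared with vehicle-treated controls gives the value.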

[9] = NCI Yeast Anticancer Drug Screen. Data for the cln2 rad14 strain (AID 165);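 further: 0% = growth equal to vehicle treated cultures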; settings: S. cerevisiae cln2 rad14 strain, active compounds read high
In short: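 Readout is yeast growth inhibition versus vehicle-treated controls, using a strain with cln2 and rad14 alterations exposed to compound.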

[10] = NCI Yeast Anticancer Drug Screen. Data for the bub3 strain (AID 167); settings: S. cerevisiae bub3 mutant strain, active compounds read high
In short: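 Whole-cell yeast assay. The mutant strain was incubated with compounds, and growth inhibition was determined by comparison with vehicle-treated cells.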

[11] = NCI Yeast Anticancer Drug Screen. Data for the wt2 strain (AID 169);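 further: 0% = growth of vehicle-treated yeast cultures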; settings: S. cerevisiae wt2 strain growth inhibition, active compounds read high
In short: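 Against vehicle-treated controls, the growth of yeast exposed to each compound was compared, and the inhibition was recorded.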

[12] = NCI Yeast Anticancer Drug Screen. Data for the mlh1 strain (AID 171);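 further: 0% = growth of vehicle-treated control cultures of the same strain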; settings: S. cerevisiae mlh1 strain growth inhibition, active compounds read high
In short: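 Measured: yeast growth. Reference: vehicle-treated controls. Organism: strain with a defined alteration affecting DNA damage repair or cell cycle control, treated with compound.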

[13] = NCI Yeast Anticancer Drug Screen. Data for the sgs1 strain (AID 173);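 further: 0% = growth of vehicle-only control cultures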; settings: S. cerevisiae sgs1 mutant, active compounds read high
In short: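 Each compound was added to cultures of the altered yeast strain. Growth was recorded, and inhibition was derived by comparison with vehicle controls.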

[14] = NCI Yeast Anticancer Drug Screen. Data for the mlh1 rad18 strain (AID 175); settings: S. cerevisiae mlh1 rad18 strain growth inhibition, active compounds read high
In short: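 Genetically defined yeast (DNA repair-deficient) exposed to compounds; growth inhibition determined relative to vehicle.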

[15] = NCI Yeast Anticancer Drug Screen. Data for the rad18 strain (AID 177); settings: S. cerevisiae rad18 mutant growth inhibition, active compounds read high
In short: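 Vehicle-treated cultures served as the baseline for scoring compound-induced growth inhibition in DNA-repair-mutant yeast.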

[16] = NCI Yeast Anticancer Drug Screen. Data for the rad50EPP+ strain (AID 151);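 further: 0% = growth of vehicle-treated control cultures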; settings: S. cerevisiae rad50 mutant strain, active compounds read high
In short: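 Vehicle-normalised growth inhibition; rad50EPP+ yeast strain, altered in DNA damage repair, compound-treated.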

[17] = at 5.0 µM (retest, dose inferred, filed as 0.5)
[18] = at 50.0 µM (retest, dose inferred, filed as 5.0)

Measured: growth inhibition

Cc1c2cc[n+](CCO)cc2c(C)c2c1[nH]c1ccc(O)cc12
inactive: [1]; at 1.2 µM 25% | [1]; at 3.7 µM 53% | [2]; at 1.2 µM 8% | [2]; at 3.7 µM 12% | [2]; at 11.0 µM 1% | [2]; at 33.0 µM 11% | [2]; at 100.0 µM 13% | [3]; at 1.2 µM 22% | [3]; at 3.7 µM 26% | [3]; at 11.0 µM 28% | [3]; at 33.0 µM 35% | [3]; at 100.0 µM 45% | [4]; at 1.2 µM 35% | [4]; at 3.7 µM 68% | [4]; [17] 47% | [5]; at 1.2 µM 22% | [5]; at 3.7 µM 28% | [5]; [17] 15% | [5]; at 11.0 µM 30% | [5]; at 33.0 µM 48% | [5]; [18] 36% | [5]; at 50.0 µM 36.7% | [5]; at 100.0 µM 52% | [6]; at 1.2 µM 4% | [6]; at 3.7 µM 9% | [6]; at 11.0 µM 3% | [6]; at 33.0 µM 19% | [6]; at 100.0 µM 29% | [7]; [17] 12% | [7]; [18] 35% | [7]; at 50.0 µM -1.6% | [8]; at 1.2 µM -11% | [8]; at 3.7 µM -32% | [8]; at 11.0 µM -17% | [8]; at 33.0 µM -9% | [8]; at 100.0 µM 3% | [9]; [17] 13% | [9]; [18] 15% | [9]; at 50.0 µM 7.55% | [10]; at 1.2 µM 6% | [10]; at 3.7 µM 9% | [10]; [17] 7% | [10]; at 11.0 µM 10% | [10]; at 33.0 µM 24% | [10]; [18] 33% | [10]; at 50.0 µM 1.35% | [10]; at 100.0 µM 28% | [11]; at 1.2 µM -8% | [11]; at 3.7 µM -6% | [11]; at 11.0 µM -4% | [11]; at 33.0 µM -9% | [11]; at 100.0 µM -10% | [12]; at 1.2 µM 25% | [12]; at 3.7 µM 32% | [12]; at 11.0 µM 41% | [12]; at 33.0 µM 42% | [12]; at 100.0 µM 47% | [13]; at 1.2 µM 18% | [13]; at 3.7 µM 19% | [13]; at 11.0 µM 17% | [13]; at 33.0 µM 25% | [13]; at 100.0 µM 42% | [14]; [17] 13% | [14]; [18] 36% | [15]; at 1.2 µM 20% | [15]; at 3.7 µM 20% | [15]; at 11.0 µM 19% | [15]; at 33.0 µM 40% | [15]; at 100.0 µM 49%
active: [1]; at 11.0 µM 80% | [1]; at 33.0 µM 91% | [1]; at 100.0 µM 91% | [4]; at 11.0 µM 89% | [4]; at 33.0 µM 94% | [4]; [18] 93% | [4]; at 50.0 µM 80.5% | [4]; at 100.0 µM 95% | [14]; at 50.0 µM 72.6%

CCC(/C=C/c1ccccc1)=N\Nc1ccc(Cl)cc1
active: [1]; at 33.0 µM 86% | [1]; at 100.0 µM 93% | [2]; at 100.0 µM 93% | [5]; [18] 80% | [5]; at 50.0 µM 85.5% | [6]; at 100.0 µM 76% | [7]; [18] 81% | [7]; at 50.0 µM 86.5% | [9]; at 50.0 µM 89.5% | [10]; [18] 86% | [10]; at 50.0 µM 97.8% | [11]; at 33.0 µM 80% | [11]; at 100.0 µM 94% | [13]; at 33.0 µM 77% | [13]; at 100.0 µM 95% | [14]; [18] 91% | [14]; at 50.0 µM 96% | [15]; at 33.0 µM 79% | [15]; at 100.0 µM 95%
inactive: [1]; at 1.2 µM -1% | [1]; at 3.7 µM 2% | [1]; at 11.0 µM -1% | [2]; at 1.2 µM 0% | [2]; at 3.7 µM -2% | [2]; at 11.0 µM -6% | [2]; at 33.0 µM 48% | [16]; at 1.2 µM 4% | [16]; at 3.7 µM 9% | [16]; at 11.0 µM 19% | [16]; at 33.0 µM 17% | [16]; at 100.0 µM 19% | [3]; at 1.2 µM -4% | [3]; at 3.7 µM 4% | [3]; at 11.0 µM 7% | [3]; at 33.0 µM 5% | [3]; at 100.0 µM 50% | [5]; at 1.2 µM 0% | [5]; at 3.7 µM 5% | [5]; [17] -3% | [5]; at 11.0 µM 9% | [5]; at 33.0 µM 6% | [5]; at 100.0 µM 52% | [6]; at 1.2 µM 0% | [6]; at 3.7 µM 0% | [6]; at 11.0 µM 3% | [6]; at 33.0 µM 0% | [7]; [17] 2% | [8]; at 1.2 µM -1% | [8]; at 3.7 µM 1% | [8]; at 11.0 µM 8% | [8]; at 33.0 µM 8% | [8]; at 100.0 µM 48% | [9]; [17] 5% | [9]; [18] 38% | [10]; at 1.2 µM -2% | [10]; at 3.7 µM 2% | [10]; [17] 3% | [10]; at 11.0 µM 5% | [10]; at 33.0 µM 32% | [10]; at 100.0 µM 51% | [11]; at 1.2 µM -4% | [11]; at 3.7 µM -9% | [11]; at 11.0 µM -4% | [12]; at 1.2 µM -2% | [12]; at 3.7 µM 4% | [12]; at 11.0 µM 4% | [12]; at 33.0 µM 2% | [12]; at 100.0 µM 52% | [13]; at 1.2 µM -3% | [13]; at 3.7 µM -4% | [13]; at 11.0 µM -1% | [14]; [17] 7% | [15]; at 1.2 µM -3% | [15]; at 3.7 µM 1% | [15]; at 11.0 µM 3%

OC1(c2ccccc2)C2CC=CC2C1(c1ccccc1)c1ccccc1 (stereo not drawn)
inactive: [1]; at 1.2 µM 0% | [1]; at 3.7 µM -1% | [1]; at 11.0 µM 4% | [1]; at 33.0 µM 34% | [1]; at 100.0 µM 63% | [2]; at 1.2 µM -4% | [2]; at 3.7 µM -7% | [2]; at 11.0 µM -8% | [2]; at 33.0 µM -7% | [2]; at 100.0 µM 21% | [16]; at 1.2 µM -7% | [16]; at 3.7 µM -1% | [16]; at 11.0 µM 2% | [16]; at 33.0 µM -5% | [16]; at 100.0 µM -5% | [4]; at 1.2 µM -2% | [4]; at 3.7 µM 6% | [4]; [17] 12% | [4]; at 11.0 µM 12% | [4]; at 33.0 µM 43% | [4]; [18] 53% | [4]; at 50.0 µM 12.1% | [4]; at 100.0 µM 62% | [5]; at 1.2 µM -3% | [5]; at 3.7 µM -2% | [5]; [17] -6% | [5]; at 11.0 µM -6% | [5]; at 33.0 µM 18% | [5]; [18] -10% | [5]; at 50.0 µM -14.2%
